Measured values reported in the supplement of paper PMC4466140.

Legend:
Experiment in all cases: SPOT peptide array binding signal intensity (averaged, normalized) (arbitrary units (background-subtracted, floor 0; scale differs between SH3 domains)); higher = stronger binding of the SH3 domain to the peptide
[1] = biological target: AgAbp1
Outline: (§1)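 The binding signal is the normalized, background-subtracted spot intensity averaged over replicates; its arbitrary units differ between domains. It was obtained by incubating 10 μg/ml GST-fused SH3 domains from four yeast species overnight at 4°C in TBS-based blocking buffer on cellulose membranes with synthetic 15-mer peptides, cysteines replaced by serines, then detecting with anti-GST antibody, HRP anti-mouse secondary and luminol.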

[2] = biological target: AgBbc1
Outline: as §1

[3] = biological target: AgBem1-D1
Outline: as §1

[4] = biological target: AgBzz1-D1
Outline: as §1

[5] = biological target: AgBzz1-D2
Outline: as §1

[6] = biological target: AgCyk3
Outline: as §1

[7] = biological target: AgFus1
Outline: as §1

[8] = biological target: AgHof1
Outline: as §1

[9] = biological target: AgHse1
Outline: as §1

[10] = biological target: AgLsb1
Outline: as §1

[11] = biological target: AgLsb4
Outline: as §1

[12] = biological target: AgMyo5
Outline: as §1

[13] = biological target: AgNbp2
Outline: as §1

[14] = biological target: AgRvs167
Outline: as §1

[15] = biological target: AgSho1
Outline: as §1

[16] = biological target: AgSla1-D1-D2
Outline: as §1

[17] = biological target: AgSla1-D3
Outline: as §1

[18] = biological target: CaAbp1-D1
Outline: as §1

[19] = biological target: CaAbp1-D2
Outline: as §1

[20] = biological target: CaBbc1
Outline: as §1

[21] = biological target: CaBem1-D1
Outline: as §1

[22] = biological target: CaBzz1-D1
Outline: as §1

[23] = biological target: CaBzz1-D2
Outline: as §1

[24] = biological target: CaCyk3
Outline: as §1

[25] = biological target: CaFus1
Outline: as §1

[26] = biological target: CaHof1
Outline: as §1

[27] = biological target: CaHse1
Outline: as §1

[28] = biological target: CaLsb1
Outline: as §1

[29] = biological target: CaLsb4
Outline: as §1

[30] = biological target: CaMyo5
Outline: as §1

[31] = biological target: CaNbp2
Outline: as §1

[32] = biological target: CaRvs167
Outline: as §1

[33] = biological target: CaRvs167-3
Outline: as §1

[34] = biological target: CaSho1
Outline: as §1

[35] = biological target: CaSla1-D1-D2
Outline: as §1

[36] = biological target: CaSla1-D3
Outline: as §1

[37] = biological target: ScAbp1
Outline: as §1

[38] = biological target: ScBbc1
Outline: as §1

[39] = biological target: ScBem1-D1
Outline: as §1

[40] = biological target: ScBzz1-D1
Outline: as §1

[41] = biological target: ScBzz1-D2
Outline: as §1

[42] = biological target: ScCyk3
Outline: as §1

[43] = biological target: ScFus1
Outline: as §1

[44] = biological target: ScHof1
Outline: as §1

[45] = biological target: ScHse1
Outline: as §1

[46] = biological target: ScLsb1
Outline: as §1

[47] = biological target: ScLsb2
Outline: as §1

[48] = biological target: ScLsb3
Outline: as §1

[49] = biological target: ScLsb4
Outline: as §1

[50] = biological target: ScMyo3
Outline: as §1

[51] = biological target: ScMyo5
Outline: as §1

[52] = biological target: ScNbp2
Outline: as §1

[53] = biological target: ScPex13
Outline: as §1

[54] = biological target: ScRvs167
Outline: as §1

[55] = biological target: ScSho1
Outline: as §1

[56] = biological target: ScSla1-D1-D2
Outline: as §1

[57] = biological target: ScSla1-D3
Outline: as §1

[58] = biological target: SpAbp1-D1
Outline: as §1

[59] = biological target: SpBbc1
Outline: as §1

[60] = biological target: SpBzz1-D1
Outline: as §1

[61] = biological target: SpBzz1-D2
Outline: as §1

[62] = biological target: SpCyk3
Outline: as §1

[63] = biological target: SpHof1
Outline: as §1

[64] = biological target: SpHof1-2
Outline: as §1

[65] = biological target: SpHof1-3
Outline: as §1

[66] = biological target: SpHse1
Outline: as §1

[67] = biological target: SpLsb1
Outline: as §1

[68] = biological target: SpLsb4
Outline: as §1

[69] = biological target: SpMyo1
Outline: as §1

[70] = biological target: SpNbp2
Outline: as §1

[71] = biological target: SpPex13
Outline: as §1

[72] = biological target: SpRvs167
Outline: as §1

[73] = biological target: SpSla1-D1-D2
Outline: as §1

[74] = biological target: SpSla1-D3
Outline: as §1

B1: unnamed (peptide)
chain: IRMPSNPALPKKLLN
SPOT peptide array binding signal intensity [1]: 194
SPOT peptide array binding signal intensity [2]: 40
SPOT peptide array binding signal intensity [3]: 431
SPOT peptide array binding signal intensity [4]: 10
SPOT peptide array binding signal intensity [5]: 10
SPOT peptide array binding signal intensity [6]: 1
SPOT peptide array binding signal intensity [7]: 806
SPOT peptide array binding signal intensity [8]: 59.5
SPOT peptide array binding signal intensity [9]: 367
SPOT peptide array binding signal intensity [10]: 2.5
SPOT peptide array binding signal intensity [11]: 21.5
SPOT peptide array binding signal intensity [12]: 1.75
SPOT peptide array binding signal intensity [13]: 308
SPOT peptide array binding signal intensity [14]: 2.33
SPOT peptide array binding signal intensity [15]: 852
SPOT peptide array binding signal intensity [16]: 16
SPOT peptide array binding signal intensity [17]: 7.5
SPOT peptide array binding signal intensity [18]: 616
SPOT peptide array binding signal intensity [19]: 1080
SPOT peptide array binding signal intensity [20]: 126
SPOT peptide array binding signal intensity [21]: 444
SPOT peptide array binding signal intensity [22]: 314
SPOT peptide array binding signal intensity [23]: 247
SPOT peptide array binding signal intensity [24]: 15
SPOT peptide array binding signal intensity [25]: 1400
SPOT peptide array binding signal intensity [26]: ≤ 0
SPOT peptide array binding signal intensity [27]: 504
SPOT peptide array binding signal intensity [28]: 15.5
SPOT peptide array binding signal intensity [29]: 692
SPOT peptide array binding signal intensity [30]: 97.5
SPOT peptide array binding signal intensity [31]: 1060
SPOT peptide array binding signal intensity [32]: 65.7
SPOT peptide array binding signal intensity [33]: 3.5
SPOT peptide array binding signal intensity [34]: 2070
SPOT peptide array binding signal intensity [35]: 476
SPOT peptide array binding signal intensity [36]: 424
SPOT peptide array binding signal intensity [37]: 104
SPOT peptide array binding signal intensity [38]: 9.5
SPOT peptide array binding signal intensity [39]: 2
SPOT peptide array binding signal intensity [40]: 17
SPOT peptide array binding signal intensity [41]: 29
SPOT peptide array binding signal intensity [42]: 6
SPOT peptide array binding signal intensity [43]: 805
SPOT peptide array binding signal intensity [44]: 5.5
SPOT peptide array binding signal intensity [45]: 89.5
SPOT peptide array binding signal intensity [46]: 102
SPOT peptide array binding signal intensity [47]: ≤ 0
SPOT peptide array binding signal intensity [48]: 769
SPOT peptide array binding signal intensity [49]: 296
SPOT peptide array binding signal intensity [50]: 35.2
SPOT peptide array binding signal intensity [51]: 2
SPOT peptide array binding signal intensity [52]: 509
SPOT peptide array binding signal intensity [53]: 195
SPOT peptide array binding signal intensity [54]: 32.5
SPOT peptide array binding signal intensity [55]: 1060
SPOT peptide array binding signal intensity [56]: 544
SPOT peptide array binding signal intensity [57]: 277
SPOT peptide array binding signal intensity [58]: 268
SPOT peptide array binding signal intensity [59]: 5
SPOT peptide array binding signal intensity [60]: 700
SPOT peptide array binding signal intensity [61]: 41
SPOT peptide array binding signal intensity [62]: 4
SPOT peptide array binding signal intensity [63]: 53.2
SPOT peptide array binding signal intensity [64]: 30
SPOT peptide array binding signal intensity [65]: 22.8
SPOT peptide array binding signal intensity [66]: 294
SPOT peptide array binding signal intensity [67]: 16.8
SPOT peptide array binding signal intensity [68]: 1170
SPOT peptide array binding signal intensity [69]: 67.5
SPOT peptide array binding signal intensity [70]: 241
SPOT peptide array binding signal intensity [71]: 136
SPOT peptide array binding signal intensity [72]: 107
SPOT peptide array binding signal intensity [73]: 17.5
SPOT peptide array binding signal intensity [74]: 477
